Data as given in the supplement of paper PMC4466140.

These binders were tested against CaNbp2 (assay: SPOT peptide array binding signal intensity (averaged, normalized) (arbitrary units (background-subtracted, floor 0; scale differs between SH3 domains)); higher = stronger binding of the SH3 domain to the peptide).
Summary of the method: (§1)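 E. coli BL21(DE3) was used to express GST-fused SH3 domains from four yeast species, which were then purified on glutathione Sepharose. These were incubated at 10 μg/ml in TBS-based blocking buffer overnight at 4°C on cellulose membranes carrying synthetic 15-mer peptides, in which cysteines were replaced by serines. Binding signal is the replicate average of normalized, background-subtracted spot intensity, in arbitrary units that differ between domains.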

Binder	SPOT peptide array binding signal intensity
GATNNAPTLPKRKNP	≤ 0

Each binder was assayed against CaRvs167 in the same assay as above.
Summary of the method: as §1

Binder	SPOT peptide array binding signal intensity
GATNNAPTLPKRKNP	125

These binders were tested against CaRvs167-3 in the same assay as above.
Summary of the method: as §1

Binder	SPOT peptide array binding signal intensity
GATNNAPTLPKRKNP	3.25

What follows are binders tested against CaSho1 in the same assay as above.
Summary of the method: as §1

Binder	SPOT peptide array binding signal intensity
GATNNAPTLPKRKNP	≤ 0

These binders were tested against CaSla1-D1-D2 in the same assay as above.
Summary of the method: as §1

Binder	SPOT peptide array binding signal intensity
GATNNAPTLPKRKNP	47

Each binder was assayed against CaSla1-D3 in the same assay as above.
Summary of the method: as §1

Binder	SPOT peptide array binding signal intensity
GATNNAPTLPKRKNP	≤ 0

The binders below were run against ScAbp1 in the same assay as above.
Summary of the method: as §1

Binder	SPOT peptide array binding signal intensity
GATNNAPTLPKRKNP	120

These binders were tested against ScBbc1 in the same assay as above.
Summary of the method: as §1

Binder	SPOT peptide array binding signal intensity
GATNNAPTLPKRKNP	7.12

What follows are binders tested against ScBem1-D1 in the same assay as above.
Summary of the method: as §1

Binder	SPOT peptide array binding signal intensity
GATNNAPTLPKRKNP	≤ 0

These binders were tested against ScBzz1-D1 in the same assay as above.
Summary of the method: as §1

Binder	SPOT peptide array binding signal intensity
GATNNAPTLPKRKNP	10.5

What follows are binders tested against ScBzz1-D2 in the same assay as above.
Summary of the method: as §1

Binder	SPOT peptide array binding signal intensity
GATNNAPTLPKRKNP	12.5

Each binder was assayed against ScCyk3 in the same assay as above.
Summary of the method: as §1

Binder	SPOT peptide array binding signal intensity
GATNNAPTLPKRKNP	≤ 0

These binders were tested against ScFus1 in the same assay as above.
Summary of the method: as §1

Binder	SPOT peptide array binding signal intensity
GATNNAPTLPKRKNP	6.5

Each binder was assayed against ScHof1 in the same assay as above.
Summary of the method: as §1

Binder	SPOT peptide array binding signal intensity
GATNNAPTLPKRKNP	0.25

These binders were tested against ScHse1 in the same assay as above.
Summary of the method: as §1

Binder	SPOT peptide array binding signal intensity
GATNNAPTLPKRKNP	27.2

Each binder was assayed against ScLsb1 in the same assay as above.
Summary of the method: as §1

Binder	SPOT peptide array binding signal intensity
GATNNAPTLPKRKNP	242

The binders below were run against ScLsb2 in the same assay as above.
Summary of the method: as §1

Binder	SPOT peptide array binding signal intensity
GATNNAPTLPKRKNP	3.5

These binders were tested against ScLsb3 in the same assay as above.
Summary of the method: as §1

Binder	SPOT peptide array binding signal intensity
GATNNAPTLPKRKNP	4610

The binders below were run against ScLsb4 in the same assay as above.
Summary of the method: as §1

Binder	SPOT peptide array binding signal intensity
GATNNAPTLPKRKNP	2740

These binders were tested against ScMyo3 in the same assay as above.
Summary of the method: as §1

Binder	SPOT peptide array binding signal intensity
GATNNAPTLPKRKNP	≤ 0

These binders were tested against ScMyo5 in the same assay as above.
Summary of the method: as §1

Binder	SPOT peptide array binding signal intensity
GATNNAPTLPKRKNP	≤ 0

The binders below were run against ScNbp2 in the same assay as above.
Summary of the method: as §1

Binder	SPOT peptide array binding signal intensity
GATNNAPTLPKRKNP	4.5
